Only some compounds are listed: those with a hit (about 7.3% of all), similar ones and a draw of the others.
FLuc inh: blocks purified firefly luciferase enzyme activity; Potency, µM (doses to about 115 µM), hits mostly inhibitors; 76,000 compounds, 2.5% hits; purified P. pyralis luciferase, luminescence, biochemical; AID 1347043; note: potency is the fitted concentration of half-maximal effect; nearly all actives have a fitted effect of over 65% in size
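Luminescence read by CCD imaging after purified firefly luciferase (10nM final) was added to substrate buffer holding 10uM D-luciferin and 10uM ATP, pH 7.5, pre-dosed with compound.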
SNCA expr inhib: SNCA gene expression inhibition | AID 1671194 | Potency, µM (doses to about 57.2 µM), inactives show top-dose activity change, negative = inhibition, actives largely listed as inhibitors | 140,000 compounds, 0.17% hits | HEK-293 SNCA-luciferase knock-in, luminescence, 24 h;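 note: potency is the fitted concentration of half-maximal effect; plate controls were DMSO cells for no effect and cell-free wells for full effect; nearly all actives have a fitted effect of over 45% in size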
NIH3T3 tox: cytotoxic compounds in NIH 3T3 cells; 94,000 compounds, 4.3% hits; AID 1345082; NIH 3T3 viability, CellTiter-Glo ATP luminescence, 48-72 h; Potency, µM (doses to about 96.7 µM), for the others: at the top dose activity change, negative = cytotoxicity, most hits filed as inhibitors; note: potency is the fitted concentration of half-maximal effect; nearly all actives have a fitted effect of over 55% in size
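Cells were seeded at 400 per well, treated with pin-transferred compound, and kept 48 or 72 hr at 37 °C before CellTiter-Glo addition and luminescence imaging of cellular ATP.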
IP6K1 inh: IP6K1 kinase inhibition; Q92551; IP6K1 kinase, ADP-Glo luminescence, 2 h; stronger effect = lower value; activity change, % (series mostly up to about 58 µM); 140,000 compounds, 0.81% hits; AID 1645851; in the data active = activity change below about -25%
Target sequence (Q92551 whole entry, looked up): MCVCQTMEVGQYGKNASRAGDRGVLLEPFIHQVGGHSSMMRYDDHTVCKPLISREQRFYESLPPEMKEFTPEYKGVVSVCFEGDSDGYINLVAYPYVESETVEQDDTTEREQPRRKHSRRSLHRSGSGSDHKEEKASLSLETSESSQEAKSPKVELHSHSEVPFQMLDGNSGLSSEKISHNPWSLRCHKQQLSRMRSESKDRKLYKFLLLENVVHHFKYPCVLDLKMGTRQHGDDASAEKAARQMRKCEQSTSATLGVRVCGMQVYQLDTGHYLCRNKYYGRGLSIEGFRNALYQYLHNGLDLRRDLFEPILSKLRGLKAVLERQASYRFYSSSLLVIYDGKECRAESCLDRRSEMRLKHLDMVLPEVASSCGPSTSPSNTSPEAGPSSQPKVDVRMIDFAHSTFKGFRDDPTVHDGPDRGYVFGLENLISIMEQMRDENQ
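ADP-Glo luminescence measures ADP made by human IP6K1 during a 2 h RT reaction with ATP/IP6 (mix at 1.3 mM/130 uM); top library doses 57.5 and 19.1 uM final.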
SNCA viab count: counter-screen for SNCA expression inhibitors: cell viability; HEK-293-SNCA-luc viability, GF-AFC fluorescence, 24 h; Potency, µM (series often up to 57.1 µM), for inactives: top-dose activity change, negative = cytotoxicity, hits mostly cytotoxic; 150,000 compounds, 0.12% hits; AID 1671193;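 note: potency is the fitted concentration of half-maximal effect; 0% = DMSO-treated cells and -100% = medium-only wells without cells; nearly all actives have a fitted effect of over 30% in size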
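HEK-293-SNCA-luc cells (1500/well) plated 24 h, then exposed 24 h to a dilution series; GF-AFC added 30 min at 37C, fluorescence 405/540 nm; normalised to medium-only and DMSO wells, Hill fit.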
HEK293 tox: cytotoxic compounds in HEK 293 cells. HEK 293 viability, ATP luminescence (CellTiter-Glo), 48-72 h. Potency, µM (titrated, usually from 115 µM), inactives show at the highest dose activity change, negative = cytotoxicity, actives largely listed as inhibitors. 94,000 compounds, 6.6% hits; note: potency is the fitted concentration of half-maximal effect; nearly all actives have a fitted effect of over 60% in size
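HEK 293 seeded at 250 cells/well receive compound via pintool. After 48 or 72 hr at 37 degree Celsius, 5% CO2 and 95% humidity, CellTiter-Glo is dispensed and luminescence read following 10 min at room temperature.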
The depositor's hits bear a star; [ ] = remark or other dose. Unless noted, calls come from the whole dose curve; as a rule, active = well fitted curve in the direction sought with a large enough effect; inconclusive = small, poorly fitted or top-dose-only effect, or another doubt; inactive = no such curve, though single readings can be large; an effect the other way counts as inactive or inconclusive. Unless noted, % is set by controls: 0 for no effect and ±100 for the full control effect.

How did Cc1cc(-c2ccnc(-c3nnc(C)n3CCc3ccccc3)c2)ccn1 do in these assays?
FLuc inh: inactive; SNCA expr inhib: -6.3%[87.6 µM]; NIH3T3 tox: 79.4µM*; IP6K1 inh: -8.3; SNCA viab count: 3.8%[87.6 µM]; HEK293 tox: inconclusive

How did COc1cc(NC(=O)O[C@@H]2CC[C@]3(C)C(CC[C@@H](O)[C@H]3CC(=O)N3CC[C@@H](O)C3)[C@]2(C)CO)cc(OC)c1OC (some centres not stated) do in these assays?
FLuc inh: inactive; SNCA expr inhib: 12.4%; NIH3T3 tox: -11.4%; IP6K1 inh: -1.4; SNCA viab count: -3.9%; HEK293 tox: 0.8%

What do the screens show for `COc1cccc(CC(=O)N2CCCn3nc(C)c(-c4ccccc4-c4ccccc4)c32)c1`?
FLuc inh: inactive; SNCA expr inhib: 7.3%[87.6 µM]; NIH3T3 tox: 79.4µM*; IP6K1 inh: 8.2; SNCA viab count: -8.8%[87.6 µM]; HEK293 tox: inconclusive

How did c1ccc(-c2nnc([C@H]3CCN(C4CCC4)C3)o2)cc1 do in these assays?
FLuc inh: 25.1µM*; SNCA expr inhib: 52.9%[87.6 µM]; NIH3T3 tox: -13.6%[230 µM]; IP6K1 inh: 0.2; SNCA viab count: -7.3%[87.6 µM]; HEK293 tox: inconclusive

How did COc1ccc(-c2cn3cc(C(=O)NCc4ccc(F)c(F)c4)nc3s2)cc1 do in these assays?
SNCA expr inhib: 18.1%; NIH3T3 tox: inconclusive; IP6K1 inh: 11.1; SNCA viab count: -5.2%; HEK293 tox: 12.6µM*

Results for Cc1cccc(-c2cccc(CN3CCC(NC(=O)NC(C)C)CC3)c2)c1 ?
SNCA expr inhib: inconclusive; NIH3T3 tox: inconclusive; IP6K1 inh: 0.1; SNCA viab count: -0.7%; HEK293 tox: inconclusive

Results for CC(C(=O)N1Cc2c(C(=O)N3CCCC3)nn(C)c2C1)c1ccccc1 (configuration not stated) ?
SNCA expr inhib: 5.6%; NIH3T3 tox: -22.6%; IP6K1 inh: 2.0; SNCA viab count: 5.1%; HEK293 tox: 0.0%

Results for O=C1c2c(nc(COc3cccc(Cl)c3)n2Cc2ccccc2)NCCN1CC1CC1 ?
FLuc inh: inactive; SNCA expr inhib: inconclusive; NIH3T3 tox: inconclusive; IP6K1 inh: -10.1; SNCA viab count: inconclusive; HEK293 tox: 100µM*

What do the screens show for `O=C(OCc1ccccc1)N1CCOCC12CCN(Cc1ccccc1F)CC2`?
FLuc inh: inactive; SNCA expr inhib: inconclusive; NIH3T3 tox: inconclusive; IP6K1 inh: 2.5; SNCA viab count: -16.2%[87.6 µM]; HEK293 tox: inconclusive

Results for Cc1nn2c(c1-c1ccccc1Oc1ccccc1)N(C(=O)C1CCC1)CCC2 ?
FLuc inh: inactive; SNCA expr inhib: -21.6%[87.6 µM]; NIH3T3 tox: inconclusive; IP6K1 inh: 5.5; SNCA viab count: -15.6%[87.6 µM]; HEK293 tox: 89.1µM*

How did CC(C)NC(=O)c1ccccc1OCC1CCCN(Cc2ccc(F)cc2)C1 (configuration not stated) do in these assays?
FLuc inh: inactive; SNCA expr inhib: -9.6%; NIH3T3 tox: inconclusive; IP6K1 inh: 1.6; SNCA viab count: -27.9%; HEK293 tox: 39.8µM*

What do the screens show for `CC1(Cc2ccc3c(c2)OCO3)CCCN(C(=O)c2cncc(Cl)c2)C1` (configuration not stated)?
FLuc inh: inactive; SNCA expr inhib: 3.8%; NIH3T3 tox: inconclusive; IP6K1 inh: 25.5; SNCA viab count: -11.1%; HEK293 tox: 31.6µM*

What do the screens show for `c1cn(CC2COCCO2)c(-c2cc3n(n2)CCCNC3)n1` (configuration not stated)?
FLuc inh: inactive; SNCA expr inhib: 10.6%; NIH3T3 tox: 3.6%; IP6K1 inh: 14.2; SNCA viab count: -19.3%; HEK293 tox: -3.9%

How did COc1ccc(-c2ccnc(N[C@H]3CO[C@H]4[C@@H]3OC[C@@H]4NS(=O)(=O)c3ccc(NC(C)=O)cc3)n2)cc1 do in these assays?
FLuc inh: inactive; SNCA expr inhib: -16.8%; NIH3T3 tox: inconclusive; IP6K1 inh: -17.7; SNCA viab count: -10.5%; HEK293 tox: 39.8µM*

How did Cc1noc2c(-c3cccnc3NC3CCN(C)CC3)cc(-c3ccccc3)nc12 do in these assays?
FLuc inh: inactive; SNCA expr inhib: 17.3%[87.6 µM]; NIH3T3 tox: 31.6µM*; IP6K1 inh: -8.9; SNCA viab count: -17.5%[87.6 µM]; HEK293 tox: 63.1µM*

How did O=C1N(c2ccccc2)c2ccccc2C12CCN(Cc1ccc(C(F)(F)F)cc1)C2 (configuration not stated) do in these assays?
SNCA expr inhib: -9.3%; NIH3T3 tox: inconclusive; IP6K1 inh: -17.5; SNCA viab count: 0.9%; HEK293 tox: 50.1µM*

What do the screens show for `CCOC(=O)c1cccc(NC(=O)c2ncoc2-c2ccco2)c1`?
SNCA expr inhib: 54.1%; IP6K1 inh: 21.2; SNCA viab count: -3.2%

What do the screens show for `COc1ccc(OC)c(NC(=O)CCn2ccn3nc4c(c3c2=O)CCCC4)c1`?
FLuc inh: inactive; SNCA expr inhib: inconclusive; NIH3T3 tox: -13.3%; IP6K1 inh: -3.1; SNCA viab count: -18.1%; HEK293 tox: -12.1%

How did CCOC(=O)c1cccc(NC(=O)C2=CC(C)(C)COc3ccc(OC)cc32)c1 do in these assays?
NIH3T3 tox: inconclusive; IP6K1 inh: 2.7; HEK293 tox: inconclusive

What do the screens show for `COc1ccc(C(=O)N2CCCC3(CNc4ncccc4[S+](=O)([O-])N3)C2)cc1` (configuration not stated)?
NIH3T3 tox: -15.1%; IP6K1 inh: 7.5; HEK293 tox: -2.0%

What do the screens show for `COc1ccc(Nc2cnc3ccc(-c4ccc(F)cc4)nn23)cc1OC`?
FLuc inh: inconclusive; SNCA expr inhib: 8.0%[87.6 µM]; NIH3T3 tox: inconclusive; IP6K1 inh: -16.6; SNCA viab count: -14.6%[87.6 µM]; HEK293 tox: inconclusive

Results for COc1ccc(-c2ccc(C(=O)N[C@H]3CCOC[C@H]3C3CCOCC3)o2)cc1 ?
FLuc inh: inactive; SNCA expr inhib: 25.5%; NIH3T3 tox: inconclusive; IP6K1 inh: -7.9; SNCA viab count: 14.8%; HEK293 tox: -16.8%

How did Cc1ccc2c(CNCCc3ccc(Cl)cc3)c(C(=O)O)n(Cc3ccc(F)cc3)c2c1 do in these assays?
SNCA expr inhib: -7.6%; IP6K1 inh: 3.7; SNCA viab count: 4.3%

What do the screens show for `COc1ccc(NC(=O)c2ccc3c(c2)OCCN(c2ccccc2)C3)cn1`?
FLuc inh: inactive; SNCA expr inhib: 24.9%[87.6 µM]; NIH3T3 tox: inconclusive; IP6K1 inh: -5.6; SNCA viab count: -14.1%[87.6 µM]; HEK293 tox: inconclusive

From PubChem
